Data as given in the supplement of paper PMC5662767.
Where a name gives a salt, the structure may show the parent alone.

What follows are molecules tested on Drosophila S2 cl14 SmoIP sensor cells (assay: normalized SmoIP GFP fluorescence (untreated unstimulated = 0%, untreated Hh-stimulated = 100%); higher = more Smo activation sensor fluorescence). Settings: stimulation: Hh conditioned medium (+Hh); compound concentration: 2 uM; 24 h.
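Further: flow cytometry read-out as median GFP intensity of gated cells, compounds added 30 min before Hh-conditioned or mock medium, mock-treated cells serving as unstimulated baseline.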

| Compound | normalized SmoIP GFP fluorescence [%] |
| --- | --- |
| CCCCN(Cc1ccc(C(=O)NO)cc1)C(=O)Nc1ccccc1 [nexturastat-a] | 105 |
| N#Cc1c(O)c2c(-c3ccc(-c4ccccc4O)cc3)csc2[nH]c1=O | 139 |
| O=C1NC(=O)/C(=C/c2ccc(-c3ccc(F)cc3O)o2)S1 | 99.3 |
| Cc1cnc(Nc2ccc(OCCN3CCCC3)cc2)nc1Nc1cccc(S(=O)(=O)NC(C)(C)C)c1 | 173 |
| COc1cccc(C=NCCN=Cc2cccc(OC)c2[O-])c1[O-].[Cl-].[Mn+3] | 114 |
| C[C@H](NC(=O)/C(C#N)=C/c1cccc(Br)n1)c1ccccc1 | 86.1 |
| CCOC(=O)[C@H](CCc1ccccc1)N[C@@H](C)C(=O)N1Cc2cc(OC)c(OC)cc2C[C@H]1C(=O)O [moexipril-hydrochloride] | 126 |
| Cc1ccc([C@@H]2O[C@H](CO)[C@@H](O)[C@H](O)[C@H]2O)cc1Cc1ccc(-c2ccc(F)cc2)s1 [canagliflozin] | 123 |
| CC[C@H](Nc1ncnc2[nH]cnc12)c1nc2cccc(F)c2c(=O)n1-c1ccccc1 | 126 |
| COc1ccc(-c2ccc3c(N4CCOC[C@@H]4C)nc(N4CCOC[C@@H]4C)nc3n2)cc1CO | 61.4 |
| CNC(=O)c1ccc(N2C(=S)N(c3ccc(C#N)c(C(F)(F)F)c3)C(=O)C2(C)C)cc1F | 113 |
| CS(=O)(=O)CCNCc1ccc(-c2ccc3ncnc(Nc4ccc(OCc5cccc(F)c5)c(Cl)c4)c3c2)o1 [Lapatinib-Ditosylate] | 253 |
| CCC1=C(C)CN(C(=O)NCCc2ccc(S(=O)(=O)NC(=O)N[C@H]3CC[C@H](C)CC3)cc2)C1=O [Glimepiride] | 94.8 |
| CC(C)[C@H](C(=O)Nc1ccc(C(=O)NO)cc1)c1ccccc1 | 299 |
| Cn1c(Nc2ccc(C(F)(F)F)cc2)nc2cc(Oc3ccnc(-c4ncc(C(F)(F)F)[nH]4)c3)ccc21 | 183 |
| CC1(C)O[C@@H]2[C@@H](CO[C@@]3(COS(N)(=O)=O)OC(C)(C)O[C@@H]23)O1 [Topiramate] | 114 |
| C=CC(=O)Nc1cccc(Nc2nc(Nc3ccc(Oc4ccnc(C(=O)NC)c4)cc3)ncc2F)c1 | 116 |
| Cc1ccc(NCCCc2ccccc2)c(N)c1 | 224 |
| C[N+]1(C)CCC(=C(c2ccccc2)c2ccccc2)CC1 [diphemanil-methylsulfate] | 110 |

| Compound | normalized SmoIP GFP fluorescence [%] |
| --- | --- |
| C[S+]([O-])c1ccc(-c2nc(-c3ccc(F)cc3)c(-c3ccncc3)[nH]2)cc1 (stereo unspecified) | 119 |
| Cn1cc(-c2cnn3c(N)c(Br)c([C@@H]4CCCNC4)nc23)cn1 | 185 |
| NC(=O)Nc1sc(-c2ccc(F)cc2)cc1C(N)=O [tpca-1] | 106 |
| CNCc1ccc(-c2cc(-c3nc(-c4ccc(S(=O)(=O)C(C)C)cc4)cnc3N)on2)cc1 | 123 |
| O=C(Nc1ccccc1)Nc1ccc(-c2ccc(C(=O)[C@@H]3CCC[C@H]3C(=O)O)cc2)cc1 | 128 |
| Cc1nnc(C(=O)NC(C)(C)c2nc(C(=O)NCc3ccc(F)cc3)c(O)c(=O)n2C)o1 [Raltegravir-(MK-0518)] | 111 |
| CCc1c2c(nc3ccc(O)cc13)-c1cc3c(c(=O)n1C2)COC(=O)[C@]3(O)CC | 95.2 |
| Cc1ccc(S(=O)(=O)NC(=O)NN2CC3CCCC3C2)cc1 (stereo unspecified) [gliclazide-diamicron] | 111 |
| O=c1n(CCCN2CCN(c3cccc(Cl)c3)CC2)nc2ccccn12 [trazodone-hydrochloride-desyrel] | 172 |
| Cc1ccccc1-n1c(Cn2nc(-c3cccc(O)c3)c3c(N)ncnc32)nc2cccc(C)c2c1=O | 101 |
| CCc1ccc(/C=C2/SC(=S)NC2=O)cc1 | 105 |
| Nc1nc(N)c(N=O)c(OCC2CCCCC2)n1 | 139 |
| CN(Cc1cnc2nc(N)nc(N)c2n1)c1ccc(C(=O)N[C@@H](CCC(=O)O)C(=O)O)cc1 [Abitrexate] | 200 |
| CC(=O)/N=c1/sc(S(N)(=O)=O)nn1C [methazolamide] | 111 |
| Cc1ccccc1C(=O)Nc1ccc(C(=O)N2CCCC(N(C)C)c3ccccc32)cc1 (stereo unspecified) [mozavaptan] | 105 |
| COC[C@H](NC(=O)c1cnc(C)s1)C(=O)N[C@@H](COC)C(=O)N[C@@H](Cc1ccccc1)C(=O)[C@@]1(C)CO1 [oprozomib-onx-0912] | 81.9 |
| c1ccc(CC2=NCCN2)cc1 [tolazoline-hcl] | 103 |
| Fc1ccc([C@@H]2CCNC[C@H]2COc2ccc3c(c2)OCO3)cc1 [paroxetine-hcl] | 103 |
| O=C(Nc1ccccc1Br)N[C@@H]1CCN(c2ccc(C(F)(F)F)cn2)C1 | 137 |

Same assay, conditions: stimulation: mock conditioned medium (-Hh); compound concentration: 2 uM; 24 h

| Compound | normalized SmoIP GFP fluorescence [%] |
| --- | --- |
| CCCCN(Cc1ccc(C(=O)NO)cc1)C(=O)Nc1ccccc1 [nexturastat-a] | 6.74 |
| N#Cc1c(O)c2c(-c3ccc(-c4ccccc4O)cc3)csc2[nH]c1=O | 6.28 |
| O=C1NC(=O)/C(=C/c2ccc(-c3ccc(F)cc3O)o2)S1 | 0.588 |
| Cc1cnc(Nc2ccc(OCCN3CCCC3)cc2)nc1Nc1cccc(S(=O)(=O)NC(C)(C)C)c1 | 8.54 |
| COc1cccc(C=NCCN=Cc2cccc(OC)c2[O-])c1[O-].[Cl-].[Mn+3] | -2.2 |
| C[C@H](NC(=O)/C(C#N)=C/c1cccc(Br)n1)c1ccccc1 | 8.14 |
| CCOC(=O)[C@H](CCc1ccccc1)N[C@@H](C)C(=O)N1Cc2cc(OC)c(OC)cc2C[C@H]1C(=O)O [moexipril-hydrochloride] | 3.4 |
| Cc1ccc([C@@H]2O[C@H](CO)[C@@H](O)[C@H](O)[C@H]2O)cc1Cc1ccc(-c2ccc(F)cc2)s1 [canagliflozin] | -10.2 |
| CC[C@H](Nc1ncnc2[nH]cnc12)c1nc2cccc(F)c2c(=O)n1-c1ccccc1 | -12.7 |
| COc1ccc(-c2ccc3c(N4CCOC[C@@H]4C)nc(N4CCOC[C@@H]4C)nc3n2)cc1CO | -2.96 |
| CNC(=O)c1ccc(N2C(=S)N(c3ccc(C#N)c(C(F)(F)F)c3)C(=O)C2(C)C)cc1F | 4.03 |
| CS(=O)(=O)CCNCc1ccc(-c2ccc3ncnc(Nc4ccc(OCc5cccc(F)c5)c(Cl)c4)c3c2)o1 [Lapatinib-Ditosylate] | 9 |
| CCC1=C(C)CN(C(=O)NCCc2ccc(S(=O)(=O)NC(=O)N[C@H]3CC[C@H](C)CC3)cc2)C1=O [Glimepiride] | 3.18 |
| CC(C)[C@H](C(=O)Nc1ccc(C(=O)NO)cc1)c1ccccc1 | 60.6 |
| Cn1c(Nc2ccc(C(F)(F)F)cc2)nc2cc(Oc3ccnc(-c4ncc(C(F)(F)F)[nH]4)c3)ccc21 | 2.32 |
| CC1(C)O[C@@H]2[C@@H](CO[C@@]3(COS(N)(=O)=O)OC(C)(C)O[C@@H]23)O1 [Topiramate] | 5.45 |
| C=CC(=O)Nc1cccc(Nc2nc(Nc3ccc(Oc4ccnc(C(=O)NC)c4)cc3)ncc2F)c1 | -1.23 |
| Cc1ccc(NCCCc2ccccc2)c(N)c1 | 40.1 |
| C[N+]1(C)CCC(=C(c2ccccc2)c2ccccc2)CC1 [diphemanil-methylsulfate] | -3.62 |

| Compound | normalized SmoIP GFP fluorescence [%] |
| --- | --- |
| C[S+]([O-])c1ccc(-c2nc(-c3ccc(F)cc3)c(-c3ccncc3)[nH]2)cc1 (stereo unspecified) | -5.98 |
| Cn1cc(-c2cnn3c(N)c(Br)c([C@@H]4CCCNC4)nc23)cn1 | 5.65 |
| NC(=O)Nc1sc(-c2ccc(F)cc2)cc1C(N)=O [tpca-1] | -3.79 |
| CNCc1ccc(-c2cc(-c3nc(-c4ccc(S(=O)(=O)C(C)C)cc4)cnc3N)on2)cc1 | 28.9 |
| O=C(Nc1ccccc1)Nc1ccc(-c2ccc(C(=O)[C@@H]3CCC[C@H]3C(=O)O)cc2)cc1 | -11 |
| Cc1nnc(C(=O)NC(C)(C)c2nc(C(=O)NCc3ccc(F)cc3)c(O)c(=O)n2C)o1 [Raltegravir-(MK-0518)] | -11.7 |
| CCc1c2c(nc3ccc(O)cc13)-c1cc3c(c(=O)n1C2)COC(=O)[C@]3(O)CC | 5.3 |
| Cc1ccc(S(=O)(=O)NC(=O)NN2CC3CCCC3C2)cc1 (stereo unspecified) [gliclazide-diamicron] | -13.7 |
| O=c1n(CCCN2CCN(c3cccc(Cl)c3)CC2)nc2ccccn12 [trazodone-hydrochloride-desyrel] | -8.23 |
| Cc1ccccc1-n1c(Cn2nc(-c3cccc(O)c3)c3c(N)ncnc32)nc2cccc(C)c2c1=O | -5.98 |
| CCc1ccc(/C=C2/SC(=S)NC2=O)cc1 | -1.63 |
| Nc1nc(N)c(N=O)c(OCC2CCCCC2)n1 | 12.5 |
| CN(Cc1cnc2nc(N)nc(N)c2n1)c1ccc(C(=O)N[C@@H](CCC(=O)O)C(=O)O)cc1 [Abitrexate] | 13.3 |
| CC(=O)/N=c1/sc(S(N)(=O)=O)nn1C [methazolamide] | -2.48 |
| Cc1ccccc1C(=O)Nc1ccc(C(=O)N2CCCC(N(C)C)c3ccccc32)cc1 (stereo unspecified) [mozavaptan] | -2.08 |
| COC[C@H](NC(=O)c1cnc(C)s1)C(=O)N[C@@H](COC)C(=O)N[C@@H](Cc1ccccc1)C(=O)[C@@]1(C)CO1 [oprozomib-onx-0912] | 26.7 |
| c1ccc(CC2=NCCN2)cc1 [tolazoline-hcl] | -1.74 |
| Fc1ccc([C@@H]2CCNC[C@H]2COc2ccc3c(c2)OCO3)cc1 [paroxetine-hcl] | 0.588 |
| O=C(Nc1ccccc1Br)N[C@@H]1CCN(c2ccc(C(F)(F)F)cn2)C1 | -2.82 |
